Results on 91 compounds are retold here after PubChem BioAssay AID687014 (The Scripps Research Institute Molecular Screening Center, 2013).

Among all 370,000 compounds or so, about 6,800 (1.8%) were called active.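 How the source made its calls: active means activation above a cutoff set at the mean of all screened compounds plus 3 SD (cut at about 10% in these data); inactive means the rest.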 The sample as a whole holds a higher share of actives than the screen did.

For this test, the system named is Nuclear hormone receptor DAF-12 (Heterodera glycines), GAL4 fusion. The experiment in a line: hgDAF-12 GAL4 fusion reporter activation – cell-based, luminescence, HEK293, UAS-luciferase, primary screen (AID 687014).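 Further: 0% = DMSO wells and 100% = sodium butyrate wells.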 To be noted: HEK293 GAL4-hgDAF12 UAS-luciferase reporter, agonist luminescence; at 6.8 µM; active compounds read high; normalized to butyrate control. For orientation: In a reporter assay the amount or activity of a reporter protein is the signal.
With `COc1ccc(-n2c(SCC(=O)Nc3ccc(C)c(Cl)c3)nc3ccccc3c2=O)cc1`, the activation was -4.03% (inactive).

Turning to `CC(C)c1cccc(-c2csc(C(O)c3ccccc3)n2)c1` (stereo unspecified), the activation was 5.67% (inactive).

For `CCOC(=O)c1cn[nH]c1NC(=S)Nc1ccccc1`, the activation was 15.5% (active). For the compound `CCN(CC(=O)NCCc1ccccc1)S(=O)(=O)c1ccc(C)cc1`, the activation was -0.97% (inactive). For the compound `COC(=O)C1CN(Cc2ccc(F)cc2)CCS(=O)(=O)N1Cc1ccc(Cl)cc1` (stereo unspecified), the activation was -1.05% (inactive).

`COCCNC(=O)Cn1cc2c(n1)CCCCC2`: the activation was 0.5% (inactive). Regarding `COc1ccc(C(=O)COC(=O)C(O)c2ccccc2)c(OC)c1` (stereo unspecified), the activation is 10.7% (active). In the case of `C=CCN1C(=O)N(Cc2ccccc2)c2ccccc2S1(=O)=O`, the activation was -2.37% (inactive). For the compound `O=C(NC1CCCCN(Cc2ccc(Cl)cc2)C1=O)c1ccc(Br)cc1` (stereo unspecified), the activation was -3.05% (inactive).

Consider `COCCNC(=O)CSc1nc2sccc2c(=O)n1-c1ccccc1`, for which the activation was -2.26% (inactive). Take `O=C1CCC2(CCC(c3ccc(Cl)cc3)CC2)N1CCO` (stereo unspecified): the activation was -4.23% (inactive). Regarding `O=C(Nc1ccc2c(c1)OCO2)C1CC(c2c(F)cccc2Cl)=NO1` (stereo unspecified), the activation is 7.76% (inactive). In the case of `CCn1c(NC(=O)c2nn(C)cc2Br)nc2ccccc21`, the activation is -4.58% (inactive). For the compound `CC(C)Cn1c(N2CCN(C(=O)/C=C/c3ccccc3)CC2)nc2ccccc21`, the activation was -3.13% (inactive).

As to `Cc1nccn1CCC1CCCCN1C(=O)CCc1nnc(-c2ccsc2)o1` (stereo unspecified), the activation was -0.93% (inactive). Consider `CCCOc1ccc(C(=O)NCCc2ccccc2)cc1`, for which the activation was 18.9% (active). Consider `Cc1ccc(-c2csc(N(Cc3ccco3)C(=O)c3cccs3)n2)cc1`, for which the activation is 4.33% (inactive). As to `COCc1cc(N2CCN(C(=O)OC(C)(C)C)C[C@@H]2C)ccc1N1CCN(Cc2ccccc2)[C@H](C)C1`, the activation was 4.83% (inactive). As for `C=CCN(C(=O)[C@@H](CCCC)[C@@H](O)c1ccc(Cl)cc1)c1ccccc1`, the activation was 1.69% (inactive). As to `Cc1ccc(-c2nc3ccc(Br)cn3c2Cc2ccccc2C(F)(F)F)cc1`, the activation is 12.4% (active). The value for `C[C@H](O)[C@@H]1CN2CCc3ccc(-c4ccc5c(c4)OCO5)cc3[C@@H]2C[C@@H]1N(C)C(=O)C1CCCCC1` was 5.63% (inactive); that for `COc1ccc(CN(C)Cc2nc3cc(OC)c(OC)cc3c(=O)[nH]2)c(OC)c1` was -1.81% (inactive); that for `COC(=O)C[C@@H]1C=C[C@@H](NC(=O)c2ccc3c(c2)OCO3)[C@@H](CO)O1` was -0.93% (inactive).

For `C=CCOC/C=C/C#CCN(CC=C)Cc1ccc(OC)cc1OC`, the activation is 5.3% (inactive). `O=C(CNC(=O)c1ccccc1F)OCC(=O)c1c[nH]c2ccccc12`: the activation is 1.04% (inactive). As for `CN(Cc1ccccc1)C(=O)COC(=O)/C=C/c1ccc2c(c1)OCO2`, the activation was -1.56% (inactive). With `Cn1c(=NC(=O)c2ccco2)sc2cccc(F)c21`, the activation was 20.1% (active). As for `Cc1ccc(N)cc1CN1CCN(c2ncc(Cc3ccccc3)cn2)CC1`, the activation is 0.77% (inactive).

Take `COc1ccccc1Cc1c(-c2ccc(F)cc2)nc2ccc(C)cn12`: the activation is 9.36% (inactive).

For the compound `COC(=O)C1=C(C)N(Cc2ccccc2C(F)(F)F)C(=NCc2ccc(C(F)(F)F)cc2)NC1c1ccc(F)cc1` (stereo unspecified), the activation was 0.87% (inactive). The value for `CN(C(=O)c1cc2c(=O)n3ccccc3nc2s1)C1CCCCC1` was 13% (active). As to `FC(F)(F)c1cccc(Cn2ccc3ccc(-c4ccc5ccn(Cc6ccccc6)c5c4)cc32)c1`, the activation is -0.72% (inactive). Turning to `Cc1cc(C(=O)NN=C/C=C/c2ccco2)n[nH]1`, the activation was -0.85% (inactive). Turning to `Oc1ccc(-c2cccc(-c3ccc(O)cc3)c2)cc1`, the activation is 7.62% (inactive).

On to `O=C(Nc1ccn(Cc2ccccc2F)n1)c1ccc(COc2ccc(Cl)cc2Cl)o1`, for which the activation is -5.91% (inactive). `CN(C)c1ccc(NC(=O)c2ccncc2)c2ccccc12`: the activation is -2.36% (inactive). Consider `NC(=O)Cc1ccc2sc(-c3ccccc3)nc2c1`, for which the activation was 16.9% (active). The value for `O=C(NCc1ccc(Cl)cc1)C1CCCN(c2nc3ccccc3o2)C1` (stereo unspecified) was -0.62% (inactive); that for `Cc1ccc(S(=O)(=O)N(NC2=NS(=O)(=O)c3ccccc32)C(=O)c2ccccc2)cc1` was 0.43% (inactive); that for `Nn1c(SCC(=O)N2c3ccccc3Sc3ccccc32)nnc1-c1n[nH]c2c1CCC2` was -2.62% (inactive). The figure for `Cc1cnc(C(=O)OCC(=O)N2CCc3ccccc32)cn1` is 1.4% (inactive); for `O=C(Nc1ccccc1F)c1ccc(S(=O)(=O)N2CCCCCC2)cc1` it is 4.61% (inactive); for `COc1ccc(OC)c(CNC(=O)Cn2nc(C)c3c(C)n(-c4ccc(C)cc4)nc3c2=O)c1` it is -2.32% (inactive). Regarding `O=C(Nc1ccc(Cl)cn1)c1ccc2c(c1)OCCO2`, the activation is 18.1% (active).

As to `Cc1cc(NS(=O)(=O)c2ccc(NC(=O)CSc3nnc(SCc4ccc(F)cc4)s3)cc2)nc(C)n1`, the activation is 1.18% (inactive). The value for `O=S1(=O)c2c(cccc2N2CCCC2)O[C@H](COCc2ccccc2)CN1C1CC1` was -1.8% (inactive); that for `COC(=O)C1=C(C)N(Cc2cccc(C(F)(F)F)c2)C(=NCc2cccc(C(F)(F)F)c2)NC1c1ccccc1C(F)(F)F` (stereo unspecified) was 0.13% (inactive). Consider `O=Cc1ccc(OCc2cn3ccccc3n2)cc1`, for which the activation was 12.9% (active). On to `CCCCCCCCN1C(=O)[C@@H](CC(=O)N2CCN(C(=O)OCC)CC2)C[C@@]2(C(=O)OC)C1=C[C@H](C1CCCC1)O[C@@H]2C`, for which the activation was -1.38% (inactive). The value for `COc1cccc(N(C(=O)C2COc3ccccc3O2)C(C(=O)NC2CCCCC2)c2ccc(O)cc2)c1` (stereo unspecified) was 0.49% (inactive); that for `COC(=O)CCC(=O)N1CCCC(CO)(Cc2ccccc2)C1` (stereo unspecified) was 11.1% (active); that for `CCc1ccccc1OCC(=O)Nc1nnc(C2CC2)s1` was -2.07% (inactive). The value for `Cc1csc2nc(COC(=O)c3cccc(N(C)C)c3)cc(=O)n12` was 1.98% (inactive); that for `COc1ccc(CNC(=O)COC(=O)c2c(C)nn(-c3ccccc3)c2C)cc1OC` was -3.17% (inactive). Turning to `C[C@H](C(=O)N(C)c1ccccc1)[C@@H](O)c1ccc2ccccc2c1`, the activation was -1.62% (inactive). The value for `Cc1cccc(OCC(=O)OCC(=O)Nc2ccc(Cl)cn2)c1` was 0.27% (inactive); that for `CC(C)CNc1cccc2c1S(=O)(=O)N[C@H](CC(C)C)CO2` was 3.06% (inactive); that for `COc1ccc(-c2cc(C3CCN(c4ncccc4[N+](=O)[O-])CC3)[nH]n2)cc1` was -1.82% (inactive). The value for `CCCCNC(=O)C[C@@H]1C(=O)N(CCc2ccc(Cl)cc2)C2=CCCC[C@]21C(=O)OCC` was -1.77% (inactive); that for `CCc1ccc(NC2Nc3cc(C)nn3S2)cc1` (stereo unspecified) was 19.2% (active); that for `NC(=O)c1ncn([C@@H]2O[C@H](C(=O)O)[C@@H](O)[C@H]2O)n1` was 1.3% (inactive).

As for `O=C(Nc1ccccc1F)c1ccc2c(c1)OCO2`, the activation is 11.2% (active). As for `CCCN(C(=O)CSc1nnc(N)s1)c1c(N)n(Cc2ccccc2)c(=O)[nH]c1=O`, the activation was -3.79% (inactive). `Cc1nc2nc(SCC(=O)Nc3cccc(F)c3)[nH]c2cc1Br`: the activation is 0.38% (inactive). For `Clc1ccc(Nc2ccc3ccccc3n2)cc1`, the activation is 19.3% (active). For `C[C@H]1CCC/C=C/C(=O)c2c(O)cc(O)cc2CC(=O)O1`, the activation is -13.8% (inactive). In the case of `Cc1cccc(OCC(=O)Nc2ccc(C(=O)O)cc2NC(=O)COc2cccc(C)c2)c1`, the activation was -2.94% (inactive). The figure for `O=C(NC1CCC1)c1ccc(C#CC2CC2)cn1` is 14.1% (active).

For `CN[C@H]1C[C@H]2c3[nH]c4c(-c5ccccc5)cccc4c3CCN2C(=O)[C@H]1[C@H](C)O`, the activation was -0.57% (inactive). For the compound `c1ccc(CN=C2Nc3ccccc3CS2)nc1`, the activation is 15% (active). In the case of `CCc1ccc2oc(-c3ccc(N)cc3)nc2c1`, the activation was 15.5% (active). For `CCCC[C@H]1C2CC(OC(=O)NCc3ccccc3)C(C2)[C@H]2CCCCN21` (stereo partly specified), the activation was -3.36% (inactive). Turning to `O=C(Nc1cccc(Cl)c1N1CCOCC1)c1ccc2c(c1)OCCO2`, the activation was -1.47% (inactive). Turning to `O=C(NC1CC1)c1ccc(-c2ccccc2)cc1`, the activation was 9.69% (inactive).

Turning to `COc1ccc(CCNC(=O)CSc2nc3c([nH]2)c(=O)n(C)c(=O)n3C)cc1`, the activation was 0.07% (inactive). The figure for `COC(=O)CC1CCc2cc(C)cc(C(CC(C)C)NC(=O)[C@H](CC(C)C)NC(=O)OCc3ccccc3)c2O1` (stereo partly specified) is -1.05% (inactive); for `Cn1ncc2c(NNC(=O)Cc3cccc4ccccc34)ncnc21` it is -0.95% (inactive). On to `Cc1cccc(NC(=S)NC(=O)c2ccc(Br)o2)c1`, for which the activation was 15.4% (active). For the compound `C=C(C)C1CC23C(=O)C4(C(=O)c5ccccc5)C[C@@]5(C)CCC(CC2C1(C)C)(C4=O)C35OC` (stereo partly specified), the activation is -0.57% (inactive). In the case of `CS(=O)(=O)Nc1ccc(C(=O)N2CCCC2)cc1`, the activation was -0.04% (inactive). For the compound `CCOC(=O)N1CCN(Cc2oc(CO)cc(=O)c2O)CC1`, the activation is 1.66% (inactive). Take `CC(=O)c1cccc(NC(=O)[C@@H](NC(N)=O)C(C)C)c1`: the activation is -2.72% (inactive). Regarding `CCC(c1ccc(NC(=O)OC(C)(C)C)cc1)c1cc(OC)cc(OC)c1` (stereo unspecified), the activation is -1.91% (inactive). For `COc1ccc(C(=O)NNC(=O)c2cnccn2)cc1[N+](=O)[O-]`, the activation is 2.33% (inactive). `CCOC(=O)[C@]12CCCCC/C=C\1N(Cc1ccc(OC)cc1)C(=O)[C@H]2CC(=O)NCc1ccc(C)o1`: the activation is -1.27% (inactive). The figure for `O=C(CCCCCN1C(=O)C2C3C=CC(C3)C2C1=O)Nc1ccccn1` (stereo unspecified) is 2.03% (inactive).

For the compound `CCc1cc(C(=O)Nc2nnc(C3CC3)s2)sc1C`, the activation was 1.89% (inactive). Consider `COc1ccc(C(=O)Nc2ccnn2C2CCN(Cc3ccncc3)CC2)cc1`, for which the activation was -1.76% (inactive).

Consider `CCC(CO)Nc1cccc2c1S(=O)(=O)N(Cc1cn(Cc3ccccc3C(F)(F)F)nn1)Cc1ccccc1O2` (stereo unspecified), for which the activation was 0.2% (inactive). The figure for `Cc1cc(C)nc(NC(=O)/C=C/c2ccc(Cl)cc2)n1` is -0.13% (inactive). For the compound `CC(=O)C1=C(C)N(Cc2ccc(Cl)cc2)C(=S)NC1c1ccc(F)cc1` (stereo unspecified), the activation is 3.22% (inactive).
